In PubChem BioAssay (EPA / NIEHS) one finds outcome and AC50 data, which are given here for 10 molecules.

The target in test [1] is Peroxisome proliferator-activated receptor gamma (Homo sapiens) (UniProt P37231). Briefly: OT_PPARg_PPARgSRC1_0480: Odyssey Thera (OT) 8-hour Protein-Complementation Assay for Peroxisome Proliferator-activated Receptor Gamma / SRC-1 Co-activator (AID 2283387; active = hit-call score of the fitted dose curve at least 0.9, where 1 is the maximum;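 also: nuclear to cytoplasmic split Venus YFP fluorescence ratio reporting PPARg SRC-1 interaction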). Put shortly: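 Protein-fragment complementation in HEK293T: Venus YFP halves (residues 1-158, 159-239, mutated to IFP1/IFP2) fused to PPARg/SRC-1. 8 h exposure; N/C ratio at 488 nm; DMSO negative control.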
Peroxisome proliferator-activated receptor gamma (Homo sapiens), sequence (P37231 whole entry, looked up, the tested form may be a part): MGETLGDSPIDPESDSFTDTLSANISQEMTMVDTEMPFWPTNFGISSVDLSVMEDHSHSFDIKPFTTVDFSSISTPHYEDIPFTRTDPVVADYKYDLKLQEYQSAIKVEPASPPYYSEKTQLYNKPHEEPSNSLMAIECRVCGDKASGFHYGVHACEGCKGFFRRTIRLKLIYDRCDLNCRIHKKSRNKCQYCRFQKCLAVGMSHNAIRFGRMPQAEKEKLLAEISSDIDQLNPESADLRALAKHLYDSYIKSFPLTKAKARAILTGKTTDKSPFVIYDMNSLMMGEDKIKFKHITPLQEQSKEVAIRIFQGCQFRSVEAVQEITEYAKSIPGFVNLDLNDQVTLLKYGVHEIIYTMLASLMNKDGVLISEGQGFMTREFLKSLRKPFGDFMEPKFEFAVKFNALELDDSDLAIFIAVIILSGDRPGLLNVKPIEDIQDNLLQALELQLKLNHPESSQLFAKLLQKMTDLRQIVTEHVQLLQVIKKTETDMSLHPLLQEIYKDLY

For test [2] the target is unchanged. The experiment in a line: OT_PPARg_PPARgSRC1_1440: Odyssey Thera (OT) 24-hour Protein-Complementation Assay for Peroxisome Proliferator-activated Receptor Gamma/ SRC-1 Co-activator (AID 2283388; active = hit-call score of the fitted dose curve at least 0.9, where 1 is the maximum;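 also: nuclear to cytoplasmic ratio of reconstituted Venus YFP fluorescence in fixed imaged cells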). Put shortly: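 Readout is the 488 nm N/C fluorescence ratio from fixed, Draq5-stained HEK293T cells after 24 h compound exposure. Cells carried transiently transfected PPARg and SRC-1 fused to Venus fragments, transfected 48 h before treatment.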

Read-out in test [3]: Tumor necrosis factor receptor superfamily member 6 (Homo sapiens) (UniProt P25445)
Briefly: LTEA_HepaRG_FAS: Life Technologies and Expression Analysis (LTEA) Assay for Fas cell surface death receptor (FAS) using HepaRG (AID 2283447). To be noted: mRNA level, 48 h; actives raise or lower the signal. Put shortly:
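FAS transcript level was measured by TaqMan qRT-PCR against three housekeeping genes after 48 h chemical exposure. Cells were HepaRG, 0.5% DMSO vehicle, with a top concentration of 100 uM and half-log dilutions over eight points, in duplicate.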

Read-out in test [4]: Fatty acid synthase (Homo sapiens) (UniProt P49327)
Briefly: LTEA_HepaRG_FASN: Life Technologies and Expression Analysis (LTEA) Assay for Fatty Acid Synthase (FASN) using HepaRG (AID 2283448).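 As to AC50: differentiated human HepaRG liver cells in serum-free induction medium.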 The settings on record: mRNA level, 48 h; actives raise or lower the signal. Put shortly: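 Cells were plated, cultured 48 h, switched to serum-free induction medium, then dosed in duplicate (max 100 uM, half-log dilutions, 0.5% DMSO) for 48 h. RNA was then isolated and FASN quantified by qRT-PCR.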

Read-out in test [5]: Cyclin D2 (CCND2), CCND2 (gene 894)
The experiment in a line: LTEA_HepaRG_CCND2: Life Technologies and Expression Analysis (LTEA) Assay for Cyclin D2 (CCND2) using HepaRG (AID 2283449). To be noted: mRNA level, 48 h; actives raise or lower the signal. The gist of the method: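 CCND2 transcript levels, quantified by qRT-PCR and normalised to three housekeeping genes, were fitted bidirectionally against 0.5% DMSO. HepaRG cultures were dosed 48 h in duplicate with an 8-point half-log series up to 100 uM.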

Read-out in test [6]: Cyclin Dependent Kinase Inhibitor 1A (CDKN1A), CDKN1A (gene 1026)
The experiment in a line: LTEA_HepaRG_CDKN1A: Life Technologies and Expression Analysis (LTEA) Assay for Cyclin Dependent Kinase Inhibitor 1A (CDKN1A) using HepaRG (AID 2283450). The settings on record: mRNA level, 48 h; actives raise or lower the signal. The gist of the method:
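Expression quantified by Fluidigm qRT-PCR with ACTB, GAPDH and POLR2A normalization, fitted bidirectionally against 0.5% DMSO. Cells: HepaRG, plated 48 h then treated 48 h in serum-free induction medium, top concentration 100 uM with half-log dilutions.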

Read-out in test [7]: Cyclin D1 (CCND1), CCND1 (gene 595)
Briefly: LTEA_HepaRG_CCND1: Life Technologies and Expression Analysis (LTEA) Assay for Cyclin D1 (CCND1) using HepaRG (AID 2283451).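 As to AC50: differentiated human HepaRG liver cells in serum-free induction medium; TaqMan qRT-PCR transcript level normalised to ACTB GAPDH and POLR2A housekeeping genes.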 The settings on record: mRNA level, 48 h; actives raise or lower the signal. The gist of the method: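 Expression of CCND1 was quantified by qRT-PCR on Fluidigm arrays using ACTB, GAPDH and POLR2A as reference genes. HepaRG cultures, plated 48 h beforehand, were dosed for 48 h at up to 100 uM (half-log, 8 points) in 0.5% DMSO.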

Read-out in test [8]: flavin-containing dimethylaniline monooxygenases 3 (FMO3), FMO3 (gene 2328)
The experiment in a line: LTEA_HepaRG_FMO3: Life Technologies and Expression Analysis (LTEA) Assay for flavin-containing dimethylaniline monooxygenases 3 (FMO3) using HepaRG (AID 2283453).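 As to AC50: differentiated human HepaRG liver cells in serum-free induction medium; FMO3 transcript by TaqMan qRT-PCR normalized to ACTB GAPDH and POLR2A.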 The settings on record: mRNA level, 48 h; actives raise or lower the signal. Put shortly: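 FMO3 transcript quantified by TaqMan qRT-PCR against three housekeeping genes after 48 h chemical exposure of HepaRG cells. Eight-point half-log series, top 100 uM, 0.5% DMSO vehicle; phenobarbital 1mM induction control; up- or down-regulation fitted.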

Read-out in test [9]: Cytochrome P450 (CYP1A1), CYP1A1 (gene 1543)
Briefly: LTEA_HepaRG_CYP1A1: Life Technologies and Expression Analysis (LTEA) Assay for Cytochrome P450 (CYP1A1) using HepaRG (AID 2283454). The settings on record: mRNA level, 48 h; actives raise or lower the signal. The gist of the method: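 CYP1A1 transcript levels measured by Fluidigm qRT-PCR against three housekeeping genes, 48 h after chemical dosing of human HepaRG cells (highest concentration 100 uM, half-log steps, 0.5% DMSO vehicle). Gain or loss of signal fitted relative to DMSO.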

Test [10] concerns the target Retinoic acid receptor RXR-alpha (Homo sapiens) (UniProt P19793). Briefly: OT_NURR1_NURR1RXRa_1440: Odyssey Thera (OT) 24-hour HEK293T Protein Complementation Assay for Nurr1/retinoid X receptor (RXR) (AID 2283386; active = hit-call score of the fitted dose curve at least 0.9, where 1 is the maximum). The gist of the method: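 Steps: fragment-tagged Nurr1 and RXRα expressed in HEK293T; compounds added; after 24 h, complemented reporter quantified by fluorescence intensity; signal increase over DMSO fitted as the single endpoint.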

Read-out in test [11]: catalase (CAT), CAT (gene 847)
The experiment in a line: LTEA_HepaRG_CAT: Life Technologies and Expression Analysis (LTEA) Assay for catalase (CAT) using HepaRG (AID 2283452).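 As to AC50: TaqMan qRT-PCR signal normalized to ACTB GAPDH and POLR2A housekeeping genes.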 To be noted: mRNA level, 48 h; actives raise or lower the signal. The gist of the method:
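Expression of CAT was quantified by TaqMan qRT-PCR with ACTB/GAPDH/POLR2A normalization after 48 h chemical exposure of HepaRG. Eight-point half-log series, top 100 uM, in 0.5% DMSO; gain or loss fitted against vehicle.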

The nature of test [12]: CEETOX_H295R_11DCORT: CeeTox H295R High-throughput Steroidogenesis Assay for 11-Deoxycortisol (11DCORT) (AID 2283432). To be noted: actives raise or lower the signal. The gist of the method: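 Adrenal carcinoma line H295R, run per OECD 456 with minor changes, was forskolin-stimulated (10 uM, 48 h) before a 48 h chemical exposure at 0.1% DMSO. Secreted 11-deoxycortisol was quantified by HPLC-MS/MS.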

Test [13] is described as follows: CEETOX_H295R_CORTISOL: CeeTox H295R High-throughput Steroidogenesis Assay for Cortisol (AID 2283438).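 Also: cortisol secreted into medium quantified by LC-MS/MS.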 To be noted: actives raise or lower the signal. The gist of the method:
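Cortisol synthesis by H295R cells is measured 48 h after chemical dosing, following a 48 h stimulation with 10 uM forskolin. Hormone is extracted and quantified by HPLC-MS/MS, and activity is fitted bidirectionally against the DMSO control.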

A short description of test [14]: CEETOX_H295R_DOC: CeeTox H295R High-throughput Steroidogenesis Assay for DOC (AID 2283439). The settings on record: actives raise or lower the signal. Put shortly:
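Steps: seed H295R, adhere overnight; 10 uM forskolin 48 h; replace with chemical medium (0.1% DMSO) 48 h; collect medium, MTBE extraction, HPLC-MS/MS for DOC. Viability then checked by MTT; cytotoxic chemicals diluted until viability ≥70%.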

Test [15] is described as follows: CEETOX_H295R_PROG: CeeTox H295R High-throughput Steroidogenesis Assay for Progesterone (PROG) (AID 2283442).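 Also: human H295R adrenal cells primed with 10 µM forskolin before dosing.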 To be noted: actives raise or lower the signal. Put shortly:
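Progesterone secreted by human H295R cells was measured by LC-MS/MS following 48 h chemical exposure at 0.1% DMSO, preceded by 48 h forskolin (10 uM) stimulation. Same-well MTT viability; cytotoxic concentrations diluted 10- or 100-fold and retested.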

SMILES strings stand for the structures. “And” between values parts separate entries of the source, which are not always exact repeats. Equal values may be shown once. Results filed as inconclusive are left out. The source made the active and inactive calls. The calls were made as follows, unless noted: active = hit-call score of the fitted dose curve at least 0.9, where 1 is the maximum; inactive = score below 0.9.

Fatty acid synthase (Homo sapiens), sequence (P49327 whole entry, looked up): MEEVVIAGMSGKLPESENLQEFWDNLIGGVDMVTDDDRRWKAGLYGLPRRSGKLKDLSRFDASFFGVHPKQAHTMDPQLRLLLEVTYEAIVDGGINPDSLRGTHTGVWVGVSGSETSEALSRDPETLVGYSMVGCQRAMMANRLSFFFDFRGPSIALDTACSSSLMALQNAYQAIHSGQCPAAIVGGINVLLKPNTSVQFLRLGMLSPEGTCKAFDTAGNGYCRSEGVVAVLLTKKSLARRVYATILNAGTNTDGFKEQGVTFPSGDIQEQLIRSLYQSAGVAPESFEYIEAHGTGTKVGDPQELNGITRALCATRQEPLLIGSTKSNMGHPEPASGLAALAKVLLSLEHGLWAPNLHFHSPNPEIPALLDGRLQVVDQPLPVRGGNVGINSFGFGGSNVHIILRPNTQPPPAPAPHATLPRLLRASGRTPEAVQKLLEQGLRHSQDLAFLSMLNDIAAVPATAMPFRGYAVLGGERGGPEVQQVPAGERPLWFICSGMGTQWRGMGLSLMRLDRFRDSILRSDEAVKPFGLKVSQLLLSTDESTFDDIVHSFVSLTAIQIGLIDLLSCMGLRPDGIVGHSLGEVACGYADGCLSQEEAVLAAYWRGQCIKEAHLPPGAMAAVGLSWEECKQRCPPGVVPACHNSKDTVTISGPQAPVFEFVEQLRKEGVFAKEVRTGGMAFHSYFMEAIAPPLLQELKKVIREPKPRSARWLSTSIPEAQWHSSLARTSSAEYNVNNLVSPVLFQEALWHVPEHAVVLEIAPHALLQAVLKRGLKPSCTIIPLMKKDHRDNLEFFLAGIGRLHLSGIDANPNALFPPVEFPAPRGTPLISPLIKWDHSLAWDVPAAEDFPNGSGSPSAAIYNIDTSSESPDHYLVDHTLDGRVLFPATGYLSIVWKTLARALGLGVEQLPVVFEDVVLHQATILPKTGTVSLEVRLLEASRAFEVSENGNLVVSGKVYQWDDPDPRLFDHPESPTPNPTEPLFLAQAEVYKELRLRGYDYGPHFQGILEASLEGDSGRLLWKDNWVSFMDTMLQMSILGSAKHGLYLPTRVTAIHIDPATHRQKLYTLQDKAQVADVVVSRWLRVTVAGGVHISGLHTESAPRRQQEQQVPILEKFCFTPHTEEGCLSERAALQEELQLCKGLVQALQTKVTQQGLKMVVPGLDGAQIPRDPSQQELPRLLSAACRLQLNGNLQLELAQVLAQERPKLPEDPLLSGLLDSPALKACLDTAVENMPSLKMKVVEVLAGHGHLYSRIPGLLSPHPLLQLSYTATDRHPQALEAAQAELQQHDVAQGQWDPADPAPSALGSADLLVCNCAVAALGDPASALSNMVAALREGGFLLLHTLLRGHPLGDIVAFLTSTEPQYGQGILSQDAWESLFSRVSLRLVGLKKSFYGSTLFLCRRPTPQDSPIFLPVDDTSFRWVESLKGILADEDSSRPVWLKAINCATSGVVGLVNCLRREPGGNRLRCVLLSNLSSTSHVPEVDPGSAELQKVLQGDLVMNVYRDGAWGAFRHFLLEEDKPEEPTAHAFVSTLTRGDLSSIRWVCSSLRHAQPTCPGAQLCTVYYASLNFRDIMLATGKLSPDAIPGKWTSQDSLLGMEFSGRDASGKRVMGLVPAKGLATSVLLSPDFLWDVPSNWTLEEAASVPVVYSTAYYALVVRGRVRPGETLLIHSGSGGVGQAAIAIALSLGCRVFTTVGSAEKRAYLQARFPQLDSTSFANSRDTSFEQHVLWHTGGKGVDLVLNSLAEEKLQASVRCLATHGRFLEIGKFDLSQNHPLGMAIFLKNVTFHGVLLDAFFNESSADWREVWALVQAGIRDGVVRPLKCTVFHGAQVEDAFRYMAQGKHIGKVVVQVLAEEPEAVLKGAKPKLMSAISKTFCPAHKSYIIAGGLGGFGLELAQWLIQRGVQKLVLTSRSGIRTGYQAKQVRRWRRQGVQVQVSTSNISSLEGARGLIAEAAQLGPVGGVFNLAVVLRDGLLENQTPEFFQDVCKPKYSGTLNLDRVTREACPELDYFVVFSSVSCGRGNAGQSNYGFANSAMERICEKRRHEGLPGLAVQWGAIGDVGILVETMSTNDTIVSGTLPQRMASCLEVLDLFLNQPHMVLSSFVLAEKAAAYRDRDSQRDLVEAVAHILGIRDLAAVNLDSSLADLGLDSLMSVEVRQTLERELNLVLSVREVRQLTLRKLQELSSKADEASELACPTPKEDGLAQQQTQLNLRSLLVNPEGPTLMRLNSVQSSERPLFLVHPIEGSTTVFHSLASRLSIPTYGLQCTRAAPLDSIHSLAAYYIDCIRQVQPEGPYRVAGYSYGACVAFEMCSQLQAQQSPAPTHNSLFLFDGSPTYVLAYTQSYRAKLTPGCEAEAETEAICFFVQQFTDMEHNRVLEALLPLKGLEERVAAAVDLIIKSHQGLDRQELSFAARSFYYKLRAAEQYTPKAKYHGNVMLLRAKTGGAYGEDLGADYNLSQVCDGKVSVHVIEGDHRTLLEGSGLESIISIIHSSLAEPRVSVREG
Retinoic acid receptor RXR-alpha (Homo sapiens), sequence (P19793 whole entry, looked up, the tested form may be a part): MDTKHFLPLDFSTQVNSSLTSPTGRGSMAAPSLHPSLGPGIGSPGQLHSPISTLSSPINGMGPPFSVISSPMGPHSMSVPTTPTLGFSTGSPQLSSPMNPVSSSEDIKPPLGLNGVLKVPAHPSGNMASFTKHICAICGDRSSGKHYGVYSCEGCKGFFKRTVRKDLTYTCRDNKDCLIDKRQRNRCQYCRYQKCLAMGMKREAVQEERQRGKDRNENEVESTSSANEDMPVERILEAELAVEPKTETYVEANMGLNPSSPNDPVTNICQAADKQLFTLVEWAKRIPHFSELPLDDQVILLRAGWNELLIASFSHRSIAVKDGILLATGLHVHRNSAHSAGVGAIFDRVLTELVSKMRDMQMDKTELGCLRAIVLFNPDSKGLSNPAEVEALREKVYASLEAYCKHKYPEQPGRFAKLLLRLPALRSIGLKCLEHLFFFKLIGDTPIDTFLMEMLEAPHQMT

For `CC(O)CO` (stereo unspecified), the outcome in [1], in test [2], in test [3], in test [4], in [5] and in test [6] was inactive. Further, the call in test [7], in test [8] and in test [9] was inactive.

Usually AC50 stands for the concentration giving half of the maximal activity seen. For `CCN(CC)CCNc1ccc(CNC=O)c2sc3ccc(OC)cc3c(=O)c12`, the concentration at half-maximal activity (AC50) is 11.7 µM (active) and 11.8 µM (active) in test [10]; 34.6 µM (active) in test [8]; 4.07 µM (active) in test [9]. For the same molecule, the molecule was classed as inactive in test [1], in [2], in test [3], in test [5], in [6] and in [7].

As for `CN1CCN(c2ccccc2/C=C2\SCCN(c3ccc(Cl)c(Cl)c3)C2=O)CC1`, the result in test [1], in test [2], in test [3], in test [4], in [5] and in test [7] was inactive. Moreover, the molecule was called inactive in test [11]. Also, the AC50 in [8] was 50 µM (active); in test [9], 1.56 µM (active).

Regarding `CC1=C(/C=C/C(C)=C/C=C/C(C)=C/C(=O)O)C(C)(C)CCC1`, the call in test [1], in test [2], in test [12], in test [13], in [3] and in [5] was inactive. The molecule was called inactive in [7]. For the same molecule, the half-maximal activity concentration (AC50) in test [14] is 7.19 µM (active); in test [15], 8.11 µM (active); in test [8] it was 0.446 µM (active); in test [9], 35.9 µM (active).

With `CCCCCCC(=O)O`, the molecule was called inactive in test [10], in test [3], in test [4], in [5], in [7] and in [11]. For the same molecule, the call in [8] was inactive. Besides, the half-maximal activity concentration (AC50) in [9] was 59.9 µM (active).

As to `CC[C@H](c1ccc(O)cc1)[C@@H](CC)c1ccc(O)cc1`, the molecule was called inactive in [10], in [1], in [2] and in test [9]. For the same molecule, the AC50 was 89.3 µM (active) in test [3]; 76.2 µM (active) in test [4]; 62.4 µM (active) in test [5]; 77 µM (active) in test [7]; 78.4 µM (active) in test [11]; 79.9 µM (active) in test [8].

On to `COCC(C)OCC(C)O` (stereo unspecified), for which the molecule was called inactive in test [10], in [1], in test [2], in test [3], in test [4] and in [5]. In addition, the result in test [7] and in test [8] was inactive. For the same molecule, the concentration at half-maximal activity (AC50) in test [9] is 50 µM (active).

Regarding `CC(C)(C)c1ccc(O)c(C(C)(C)C)c1`, the molecule was classed as inactive in test [1], in [2], in test [3], in [4], in test [7] and in test [11]. Further, the outcome in test [8] and in test [9] was inactive. For the same molecule, the half-maximal activity concentration (AC50) in [5] is 0.00316 µM (active).

Turning to `CCCCC(CC)COC(=O)CCCCC(=O)OCC(CC)CCCC` (stereo unspecified), the call in [1], in test [2], in test [3], in test [4], in test [5] and in [7] was inactive. The call in [8] and in test [9] was inactive.

For the molecule `CC(C)CCCCCCOC(=O)CCCCC(=O)OCCCCCCC(C)C`, the call in test [10], in [1], in test [2], in test [3], in test [4] and in test [5] was inactive. Further, the call in test [7] and in test [8] was inactive. Also, in test [9], the half-maximal activity concentration (AC50) is 50 µM (active).
